High-throughput results as filed in PubChem BioAssay.
hcDAF12 agonist – H. contortus DAF-12 nuclear receptor activators, primary screen, cell-based, luminescence, HEK293, lit1-tk-luc reporter; hit rate 1.4% among 370,000; AID 652067, 2013; HEK293 hcDAF-12 lit1-tk-luc reporter; 0% DMSO, 100% Δ7-dafachronic acid; activation, % at 6.8 µM;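 active means activation above the mean of all tested compounds plus 3 SD, cut at about 5.5% in these data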;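 further: 100% = response to 3 µM Δ7-dafachronic acid high control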
SMARCA2 activ – SMARCA2 (BRM) function activators, primary screen, cell-based, luminescence, high throughput. hit rate 1% among 370,000. MG213 cells, MMTV-luciferase reporter, dexamethasone, overnight. activation, % at 9.1 µM. AID 652017, 2013; in the data active means activation above about 7.8%;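 further: 0% = vehicle wells and 100% = reference activator wells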
hgDAF-12 ag – H. glycines DAF-12 receptor agonists, primary screen, cell-based, luminescence, HEK293, GAL4 fusion, UAS-luciferase; hit rate 1.8% among 370,000; HEK293 GAL4-hgDAF12 UAS-luciferase reporter, agonist luminescence; normalized to butyrate control; AID 687014, 2013; activation, % at 6.8 µM;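 active means activation above a cutoff set at the mean of all screened compounds plus 3 SD, cut at about 10% in these data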;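 further: 0% = DMSO wells and 100% = sodium butyrate wells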
DAX1 inh-1 – DAX1 (NR0B1) inhibitors on StAR promoter, primary screen, cell-based, luminescence, SF-1 (NR5A1), full-length DAX-1; inhibition, % at 6.8 µM; hit rate 1.1% among 370,000; HEK293T StAR-luciferase reporter, SF-1/DAX-1 repression relief; AID 652010, 2013;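 active means inhibition above the mean over all tested compounds plus 3 SD, cut at about 3.6% in these data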;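 further: 0% = DAX-1 cells with DMSO and 100% = cells lacking DAX-1 with DMSO; higher inhibition means more luminescence from relief of DAX-1 repression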
DAX1 inh-2 – DAX1 (NR0B1) inhibitors, primary screen, cell-based, HEK293, Gal4-DAX1, luciferase luminescence. inhibition, % at 6.75 µM. Nuclear receptor subfamily 0 group B member 1 (Homo sapiens), P51843. HEK293 Gal4-DAX1 luciferase reporter. AID 504766, 2011. hit rate 0.99% among 340,000;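 active means inhibition above the mean over all tested compounds plus 3 SD, cut at about 4.2% in these data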;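 further: 0% = DAX1-transfected cells with DMSO and 100% = empty-vector control cells with DMSO; inhibition shows as a rise in luminescence from relieved DAX1 repression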
Target sequence (P51843 207-470 limits assumed): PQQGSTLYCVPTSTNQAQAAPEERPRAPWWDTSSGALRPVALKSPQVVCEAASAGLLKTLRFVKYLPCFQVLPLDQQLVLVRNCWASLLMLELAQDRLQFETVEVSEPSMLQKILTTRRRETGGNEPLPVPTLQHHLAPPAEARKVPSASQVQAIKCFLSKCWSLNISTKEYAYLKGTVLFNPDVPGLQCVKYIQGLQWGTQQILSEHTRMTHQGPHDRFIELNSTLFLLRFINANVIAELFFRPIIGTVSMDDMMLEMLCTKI
ssDAF12 agonist – S. stercoralis DAF-12 nuclear receptor activators, primary screen, cell-based, luminescence, HEK293, GRIP1 co-expression, lit1-tk-luc | activation, % at 6.8 µM | AID 652126, 2013 | hit rate 1% among 370,000 | HEK293 ssDAF-12/GRIP1 lit1-tk-luc reporter; % of 3 µM dafachronic acid response;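 active means activation above the mean over all tested compounds plus 3 SD, cut at about 0.9% in these data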;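 further: 0% = DMSO-only wells and 100% = 3 µM delta7-dafachronic acid wells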
Numbers without * were called inactive. Rows were chosen to be rich in hits. Some 4.8% of all compounds tested hit in one or more screens of this group.

For O=C(OC1CCOC1=O)c1ccc(CO)cc1 (centres undefined) the results were hcDAF12 agonist 2, SMARCA2 activ -4, hgDAF-12 ag 0, DAX1 inh-1 0, DAX1 inh-2 0 and ssDAF12 agonist -1.
COc1ccccc1-c1nc(NC(C)=O)n[nH]1 was read as hcDAF12 agonist 4, SMARCA2 activ 0, hgDAF-12 ag 1, DAX1 inh-1 0 and ssDAF12 agonist 1.8*.
For COc1cc(/C=N/NC(=O)c2cccnc2)cc2c1OCO2 the results were hcDAF12 agonist 1, SMARCA2 activ 0, hgDAF-12 ag 1, DAX1 inh-1 4.1*, DAX1 inh-2 0 and ssDAF12 agonist -2.
`Cc1cccn2c(=O)c3cc(C(=O)N4CCCCC4)sc3nc12` gave hcDAF12 agonist 5, SMARCA2 activ -1, hgDAF-12 ag 6, DAX1 inh-1 1, DAX1 inh-2 2 and ssDAF12 agonist 1.5*.
Cc1ccc(C)n1NC(=O)c1ccccc1O was read as hcDAF12 agonist 4, SMARCA2 activ -2, hgDAF-12 ag 4, DAX1 inh-1 3, DAX1 inh-2 2 and ssDAF12 agonist 1.4*.
`COc1ccc(Cc2c(-c3ccccc3)nc3c4ccccc4ccn23)c(C)c1` gave hcDAF12 agonist 5.6*, SMARCA2 activ -1, hgDAF-12 ag 9, DAX1 inh-1 0 and ssDAF12 agonist 0.
Screening O=[N+]([O-])c1cc(S(=O)(=O)Nc2ccccc2)ccc1Nc1ccccc1 returned hcDAF12 agonist 0, SMARCA2 activ -2, hgDAF-12 ag 0, DAX1 inh-1 -1, DAX1 inh-2 1 and ssDAF12 agonist 1.6*.
Cc1ccc(C(=O)NCc2ccc3c(c2)CCO3)cc1C was read as hcDAF12 agonist -2, SMARCA2 activ 2, hgDAF-12 ag 4, DAX1 inh-1 1, DAX1 inh-2 2 and ssDAF12 agonist -2.
Cc1ccccc1N/N=C/c1ccc(C#N)cc1 was read as hcDAF12 agonist 0, SMARCA2 activ 0, hgDAF-12 ag 1, DAX1 inh-1 0, DAX1 inh-2 -1 and ssDAF12 agonist -1.
`CCN(CC)S(=O)(=O)c1ccc2c(c1)nc(CCC(=O)O)n2C` gave hcDAF12 agonist 1, SMARCA2 activ -1, hgDAF-12 ag 0, DAX1 inh-1 1, DAX1 inh-2 3 and ssDAF12 agonist -1.
Cn1c(O)c(C2=c3ccccc3=NC2=O)[nH]c1=S was read as hcDAF12 agonist 5, SMARCA2 activ 6, hgDAF-12 ag 1, DAX1 inh-1 0, DAX1 inh-2 1 and ssDAF12 agonist 1.2*.
For Cc1ccccc1C(=O)NCCN1CCOCC1 the results were hcDAF12 agonist -2, SMARCA2 activ 3, hgDAF-12 ag 0, DAX1 inh-1 0, DAX1 inh-2 0 and ssDAF12 agonist -1.
Screening Cc1ccc(NC(=O)c2cncc(Br)c2)cc1S(=O)(=O)N(C)C returned hcDAF12 agonist 1, SMARCA2 activ 5, hgDAF-12 ag 7, DAX1 inh-1 3, DAX1 inh-2 1 and ssDAF12 agonist 1.4*.
Screening Cn1cc(Br)c(C(=O)Nc2nccs2)n1 returned hcDAF12 agonist 5.6*, SMARCA2 activ 2, hgDAF-12 ag 6, DAX1 inh-1 1, DAX1 inh-2 0 and ssDAF12 agonist 0.
Screening O=C(NCC(O)CN1CCOCC1)c1ccc([N+](=O)[O-])cc1 (centres undefined) returned hcDAF12 agonist -2, SMARCA2 activ 2, hgDAF-12 ag -3, DAX1 inh-1 0, DAX1 inh-2 6.2* and ssDAF12 agonist -1.
Cc1cc(C)c(NC(=O)CCCC(=O)O)c(Cl)c1 was read as hcDAF12 agonist 0, SMARCA2 activ 0, hgDAF-12 ag -2, DAX1 inh-1 0, DAX1 inh-2 1 and ssDAF12 agonist -2.
Screening COc1ccc(C(=O)Nc2ccc3[nH]ncc3c2)cc1 returned hcDAF12 agonist 3, SMARCA2 activ 5, hgDAF-12 ag 13*, DAX1 inh-1 2, DAX1 inh-2 -4 and ssDAF12 agonist 1.
C(=C\c1ccccc1)/CSc1ccccn1 was read as hcDAF12 agonist 3, SMARCA2 activ 4, hgDAF-12 ag 7, DAX1 inh-1 2, DAX1 inh-2 4.4* and ssDAF12 agonist -1.
Screening CCCC(=O)N1CC(=O)Nc2ccc(C)cc2C1c1ccccc1 (centres undefined) returned hcDAF12 agonist 0, SMARCA2 activ -2, hgDAF-12 ag -2, DAX1 inh-1 0, DAX1 inh-2 0 and ssDAF12 agonist -1.
O=c1[nH]c2ccc(NS(=O)(=O)c3ccc(F)c(Cl)c3)cc2[nH]1 was read as hcDAF12 agonist 0, SMARCA2 activ -1, hgDAF-12 ag -1, DAX1 inh-1 0, DAX1 inh-2 -1 and ssDAF12 agonist -1.
For CN1C(=O)C2(N=c3ccccc3=N2)c2ccccc21 the results were DAX1 inh-2 -1.
Screening O=C(NCCc1ccc(F)cc1)Nc1ccc2c(c1)OCO2 returned hcDAF12 agonist 2, SMARCA2 activ 3, hgDAF-12 ag 9, DAX1 inh-1 2, DAX1 inh-2 3 and ssDAF12 agonist 0.
CCCN(CCC)CCCNC(=O)c1cc2c(=O)n(CC)c3ccccc3c2s1 was read as hcDAF12 agonist 1, SMARCA2 activ 6, hgDAF-12 ag 0, DAX1 inh-1 2, DAX1 inh-2 7.3* and ssDAF12 agonist -1.
`Cc1noc(C)c1COc1cccc(C(=O)Nc2ccc(Br)cc2F)c1` gave hcDAF12 agonist -3, SMARCA2 activ 0, hgDAF-12 ag 1, DAX1 inh-1 -3, DAX1 inh-2 -2 and ssDAF12 agonist -2.
Screening Cc1ccc(Sc2c(C)[nH]n(C(C)(C)C)c2=O)cc1 returned hcDAF12 agonist -1, SMARCA2 activ 3, hgDAF-12 ag 0, DAX1 inh-1 -1, DAX1 inh-2 3 and ssDAF12 agonist -1.
